The sample as a whole holds a higher share of hits than the screen did.
RBX1-CUL1 inh – blocks human RBX1-Cullin-1 di-ubiquitin formation | in vitro K48 di-Ub FRET, acceptor:donor ratio, 45 min | inhibition, % at 10 µM | P62877+Q13616 | 140,000 compounds, 0.6% hits | AID 1347404; in the data active = inhibition above about 25%
Hits are given with their value; - = inactive.

SMILES | RBX1-CUL1 inh
C=CCN1C(=O)C2(C(C(=O)OC)=C(C)OC(=N)C2C(=O)OCC)c2ccccc21 (stereo unspecified) | -
Cc1cc(/C=C2\C(=O)NC(=O)N(Cc3ccccc3)C2=O)c(C)n1-c1ccc(Cl)c(C(=O)O)c1 | 36
C=CCN1C(=O)/C(=C/c2cc(C)n(-c3cccnc3)c2C)C(=O)NC1=S | -
CN1CCN(C(=O)CSC2c3ccccc3CSc3ccccc32)CC1 (stereo unspecified) | -
CC1(C)CC(NP(=O)(Oc2ccccc2)Oc2ccccc2)CC(C)(C)N1 | -
ON=C1C2CSCC1CN(Cc1ccccc1)C2 | -
COC(=O)c1ccc(-n2c(C)cc(/C=C3\C(=O)NC(=S)N(c4cccc(Cl)c4Cl)C3=O)c2C)c(C)c1 | 31
Cc1ccc(N2C(=O)/C(=C\c3ccc(-c4cccc(C(=O)O)c4)o3)C(=O)NC2=S)cc1 | 90
COC(=O)C1=C(C(=O)OC)SC2(S1)C(C(=O)OC)=C(C(=O)OC)Sc1ccccc12 | -
Cc1cccc(CN2CCN(c3cccc(C(F)(F)F)c3)CC2)c1 | -
CC(COc1nonc1N)Oc1nonc1N (stereo unspecified) | -
CN1CCC(=NNC(=O)CSC2c3ccccc3-c3ccccc32)CC1 | -
O=C1C(=O)c2c3ccccc3cc3cccc1c23 | -
Cc1c(Cl)cccc1N1C(=O)/C(=C/c2cc(C)n(-c3ccc(C(=O)O)cc3)c2C)C(=O)NC1=S | 35
Cn1cccc1P(=S)(N1CCOCC1)N1CCOCC1 | -
O=C1NC(=O)N(Cc2ccc(F)cc2)C(=O)/C1=C\c1ccoc1 | 76
Cc1cc(Cl)ccc1C(=O)C1CCCN(Cc2cnn(C)c2)C1 (stereo unspecified) | -
CCC(C)n1[nH]c(=O)c2c1NC(=O)CSC2c1ccc(Cl)cc1Cl (stereo unspecified) | -
COc1ccc(C=C2C(=O)NC(=S)NC2=O)c(OC)c1 | -
c1ccc(C[N+]23CCN(CC2)CC3)cc1 | -
CC1=C(C(=O)OCc2ccccc2)C2(C(=O)N(C)c3ccccc32)C(C#N)C(=N)O1 (stereo unspecified) | -
CCOCCOC(=O)C1C(=N)OC(C)=C(C(=O)OCC)C12C(=O)Nc1ccc(Br)cc12 (stereo unspecified) | -
Cc1ccc2c(c1)C1CN(C)CCC1N2S(=O)(=O)c1cccnc1 (stereo unspecified) | -
CC(C)CCc1nc(C2CCCN(C)C2)cc(=O)[nH]1 (stereo unspecified) | -
COC(=O)OCC12CCC(O1)C1(C)C(=O)OCC21 (stereo unspecified) | 56
SMILES | RBX1-CUL1 inh
CCCC12CN3CCN(CC(C)(C3)C1=O)C2 | -
Cc1cc(/C=C2\C(=O)NC(=S)N(c3cccc(Cl)c3Cl)C2=O)c(C)n1-c1cc(C(=O)O)cc(C(=O)O)c1 | 96
O=C1NC(=O)N(c2ccccc2)C(=O)/C1=C\c1ccccc1 | -
CNC(=O)Oc1ccc(-c2c[n+]3cc(Cl)ccc3n2C)cc1 | -
CN1C(=O)N(C)C(=O)C(Cl)(Cl)C1=O | 33
CN(C)C(=O)Oc1c(Br)cc(Br)c(OC(=O)N(C)C)c1Br | -
NC(=O)C(F)(Br)C(F)(F)F (stereo unspecified) | -
C1=C(CCNCc2cccnc2)CCCC1 | -
O=[N+]([O-])C12Nc3ccccc3C1N1OC=CC12 (stereo unspecified) | -
O[C@H]1[C@H](N2CC=C(c3ccc(F)cc3)CC2)c2ccccc2C12CCNCC2 | -
CC1(C)CC(C)(c2ccc(O)cc2)c2cc(O)ccc21 (stereo unspecified) | -
O=C1NC(=S)N(c2cccc(F)c2)C(=O)/C1=C/c1ccc(Br)o1 | 94
COc1ccccc1CCNCc1ccc(OC)c(C)c1OC | -
O=c1c2ccccc2nc(Cc2ccccc2)n1-c1ccc(F)cc1 | -
N#CC1C(=N)Oc2c(c(=O)oc3ccccc23)C1c1ccc(OC(F)F)cc1 (stereo unspecified) | -
c1ccc2c(c1)CC(NCC1CCCC1)CO2 (stereo unspecified) | -
O=C1NC(=S)NC(=O)C1=Cc1ccccc1OCc1ccc(C(=O)O)cc1 | -
N#CC1C(=N)Oc2c(c(=O)oc3ccccc23)C1c1cccc2ccccc12 (stereo unspecified) | -
Cc1nn(C)cc1/C=C1/CC2C3CCC4CC(O)CCC4(C)C3CCC2(C)C1=O (stereo unspecified) | -
O=[N+]([O-])N=C1NCCN1Cc1cccnc1Cl | -
O=C(Cc1cccnc1)N1CCCC(N2CCN(Cc3ccc4c(c3)OCO4)CC2)C1 (stereo unspecified) | -
COc1ccc(Sc2ccccc2CC(C)N)cc1OC (stereo unspecified) | -
O=C1NC(=S)N(c2ccccc2)C(=O)/C1=C\c1ccc(OCc2ccccc2)c(C(=O)O)c1 | -
Cc1cc(/C=C2\C(=O)NC(=S)N(c3cccc(Cl)c3)C2=O)c(C)n1-c1cc(C(=O)O)cc(C(=O)O)c1 | 55
O=C(CN1CCCCC1)c1ccc(C2CCCC2)cc1 | -
